Compound activity as filed in PubChem.
A selection: hits, their analogues and other compounds. The true share with any hit is near 1.6%.
KCNQ2 pot – potentiators of rat KCNQ2 potassium channel. Potassium voltage-gated channel subfamily KQT member 2 (Rattus norvegicus), O88943. CHO-K1 KCNQ2, FluxOR thallium flux fluorescence; stronger effect = higher value. B-score at 10 µM. 0.54% of 310,000 active;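 active = fluorescence ratio B-score at least 3 SD of library B-scores, with initial fluorescence B-score within 3 of them, cut at about 5.3 in these data; same plate scores as AID 2156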;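 also: B-score of peak minus minimum over baseline fluorescence ratio after K+ and Tl+ stimulus; positive B-score means potentiation of KCNQ2 with more thallium influx and brighter signal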
Target sequence (O88943 whole entry, looked up): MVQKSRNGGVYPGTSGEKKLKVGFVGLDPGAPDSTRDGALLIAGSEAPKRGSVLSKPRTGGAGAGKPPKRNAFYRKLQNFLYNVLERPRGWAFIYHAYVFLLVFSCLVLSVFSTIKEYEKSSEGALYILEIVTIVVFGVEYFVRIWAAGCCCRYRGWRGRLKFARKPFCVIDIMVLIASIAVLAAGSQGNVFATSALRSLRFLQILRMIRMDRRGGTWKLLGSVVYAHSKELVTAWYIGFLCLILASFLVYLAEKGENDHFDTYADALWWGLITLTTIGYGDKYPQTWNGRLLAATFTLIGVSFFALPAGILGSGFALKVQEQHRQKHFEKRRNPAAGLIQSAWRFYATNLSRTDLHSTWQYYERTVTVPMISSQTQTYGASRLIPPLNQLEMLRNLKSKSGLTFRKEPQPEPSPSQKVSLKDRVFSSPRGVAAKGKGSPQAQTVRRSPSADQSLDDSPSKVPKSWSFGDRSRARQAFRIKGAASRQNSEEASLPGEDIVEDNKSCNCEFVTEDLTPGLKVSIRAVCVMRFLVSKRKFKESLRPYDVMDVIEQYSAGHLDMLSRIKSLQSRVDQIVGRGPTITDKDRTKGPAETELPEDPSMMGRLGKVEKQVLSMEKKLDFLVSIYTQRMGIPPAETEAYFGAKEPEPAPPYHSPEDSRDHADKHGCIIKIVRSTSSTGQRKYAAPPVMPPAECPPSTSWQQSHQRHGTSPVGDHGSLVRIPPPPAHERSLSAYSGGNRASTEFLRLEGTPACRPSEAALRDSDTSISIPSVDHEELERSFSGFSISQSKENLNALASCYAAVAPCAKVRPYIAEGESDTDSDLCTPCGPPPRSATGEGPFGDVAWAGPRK
KCNQ2 block – rat KCNQ2 potassium channel inhibitors, primary screen, cell-based, CHO-K1, FluxOR thallium flux, B-score | Potassium voltage-gated channel subfamily KQT member 2 (Rattus norvegicus), O88943 | 20 min; stronger effect = lower value | B-score at 10 µM | 1.1% of 310,000 active;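 active = fluorescence ratio B-score at most minus 3 library SDs, with starting brightness B-score within 2 library SDs, cut at about -5.5 in these data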
KCNQ2 block conf – rat KCNQ2 potassium channel inhibitors, confirmation, cell-based, thallium flux | KCNQ2-expressing cells, inhibition; stronger effect = lower value | 57% of 1,000 active | activity change, negative = inhibition, % at 10 µM | shares compounds with KCNQ2 block
KCNQ1 spec – human KCNQ1 channel inhibition, counter-screen for KCNQ2 inhibitor project, cell-based, FluxOR thallium flux; shares compounds with KCNQ2 block; KCNQ1-expressing cells, FluxOR thallium flux fluorescence; stronger effect = lower value; activity change, negative = inhibition, % at 10 µM; 15% of 1,000 active; AID 493026, 2011;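 active = activity change at least 3 SD of negative controls below their mean in both duplicate wells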;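 also: CHO cells stably transfected with KCNQ1 and depolarized by potassium stimulus; peak minus minimum fluorescence over baseline after thallium addition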
CHO Tl ctr – thallium flux change in parental CHO cells, counter-screen for KCNQ2 inhibitor project; shares compounds with KCNQ2 block; stronger effect = lower value; activity change, % at 10 µM; 14% of 1,000 active
KCNQ2 patch conf – rat KCNQ2 channel inhibitors, confirmation, cell-based, automated patch clamp, single concentration | calls only at 10 µM | AID 588531, 2011 | 49% of 550 active | shares compounds with KCNQ2 block | KCNQ2-expressing cells, automated patch clamp current
Each line names hits and unclear results; the compound was inactive in the other large screens (follow-up assays come after a bar, where shown). Unless noted, no rule for the calls is given here.

CC(=O)c1cccc(NC(=O)C(OC(=O)c2ccccc2NS(=O)(=O)c2cccs2)c2ccccc2)c1 (centres undefined)	none (no result: KCNQ2 pot)
COc1ccc(CNCC(=O)Nc2cc(OC)cc(OC)c2)cc1	none
COc1cc(-c2nc3ccccn3c2NCc2ccccc2)ccc1SC1CCCCC1	KCNQ2 block -8.7 | KCNQ2 block conf inactive | KCNQ1 spec inactive | CHO Tl ctr inactive
COC(=O)c1ccc2c(=O)n(CCN3CCOCC3)c(SCC(=O)Nc3ccc(OC)cc3OC)nc2c1	none (no result: KCNQ2 pot)
Cc1ccc(/C(N)=N/OC(=O)N2c3ccccc3Sc3ccccc32)cc1	KCNQ2 block -8.5 | KCNQ2 block conf -26% | KCNQ1 spec inactive | CHO Tl ctr inactive | KCNQ2 patch conf active
O=C(Nc1ccc(-n2cc(Br)cn2)cc1)c1ccncc1	none (no result: KCNQ2 pot)
CC(C)c1nnc(NC(=O)C2CCCN2C(=O)Nc2cccc(Cl)c2)s1 (centres undefined)	none
Cc1cc(OCC(=O)N(C)C2CCCCC2)cc(C)c1Cl	KCNQ2 block -7.4 | KCNQ2 block conf -43% | KCNQ1 spec -46% | CHO Tl ctr -38% | KCNQ2 patch conf active
CCNc1nnc(CCn2nc(C)c(Br)c2C)s1	none
CC(=O)Oc1ccc(C(=O)Nc2ccc(S(=O)(=O)NCC3CCCO3)cc2)cc1 (centres undefined)	none
Cc1ccc(OCC(=O)N2CCc3ccccc3C2)c(C)c1	KCNQ2 block -7.82 | KCNQ2 block conf -30.0% | KCNQ1 spec inactive | CHO Tl ctr inactive | KCNQ2 patch conf active
COc1cc(NC(=S)N2CCCCC2C)c(OC)cc1Cl (centres undefined)	none (no result: KCNQ2 pot)
O=C(CSc1nnc(-c2ccc(Cl)cc2)n1Cc1ccco1)Nc1ccc2c(c1)OCCO2	none
NC(=S)Nc1ccc(S(=O)(=O)c2ccc(NC(N)=S)cc2)cc1	none
Cc1ccc(-c2csc3ncnc(NCCC(=O)O)c23)cc1C	none (no result: KCNQ2 pot)
O=C(NCc1ccncc1)c1ccc(S(=O)(=O)Nc2ccccc2)cc1	none
O=C(Nc1ccc(N2CCOCC2)cc1)Nc1ccc(Cl)c(Cl)c1	KCNQ2 block -6.6 | KCNQ2 block conf -28.0% | KCNQ1 spec inactive | CHO Tl ctr inactive | KCNQ2 patch conf inactive
CC(C)(C)c1cc(C(c2cccnc2)N2CCN(CCO)CC2)cc(C(C)(C)C)c1O (centres undefined)	KCNQ2 block -9.15 | KCNQ2 block conf -26.0% | KCNQ1 spec inactive | CHO Tl ctr inactive | KCNQ2 patch conf inactive
Cc1cc(Cn2nnnc2-c2ccncc2)cc(C)c1O	none (no result: KCNQ2 pot)
COc1ccc(/C=C/C(=O)c2ccccc2)cc1COc1ccc(F)cc1	KCNQ2 block -6.64 | KCNQ2 block conf inactive | KCNQ1 spec inactive | CHO Tl ctr inactive
Cc1ccc(CN2[C@@H](c3ccccc3)COCCS2(=O)=O)cc1	none (no result: KCNQ2 pot)
Cc1ccc(C)c(S(=O)(=O)N2CCN(C(=O)C3CCN(c4ncnc5sc(C)c(C)c45)CC3)CC2)c1	none (no result: KCNQ2 pot)
CC(C)CCNC(=O)c1cc2c(=O)n3ccccc3nc2s1	none
CCCn1c(N)cc(=O)n(C)c1=O	none
O=C(C1CCC(=O)N(C2CCCC2)C1)N1CCN(Cc2cccc(F)c2)CC1 (centres undefined)	none (no result: KCNQ2 pot)
CCn1ncc([N+](=O)[O-])c1C(=O)Nc1nc2cccc(C)c2s1	none
COc1ccc(-c2cc(C(=O)N(C)Cc3cccc(OC)c3OC)c3ccccc3n2)cc1OC	none (no result: KCNQ2 pot)
CC(C)CCNc1nc(-c2ccco2)c2c(c1C#N)CCCC2	KCNQ2 block -6.8 | KCNQ2 block conf inactive | KCNQ1 spec inactive | CHO Tl ctr inactive
CCn1c(CC(=O)Nc2ccc(C)cc2)nnc1SCC(=O)N1CCOCC1	none
N#C/C(=N\Nc1ccc(F)cc1)C(=O)C1CC1	none
CC(=O)Nc1cc2nc(C)n(Cc3ccccc3)c2nc1C	none (no result: KCNQ2 pot)
OCCNCCNCc1ccccc1OCc1ccccc1	none (no result: KCNQ2 pot)
COc1cccc(-c2cc(C(=O)Nc3ccccc3)c3ccccc3n2)c1	KCNQ2 block -9.12 | KCNQ2 block conf inactive | KCNQ1 spec inactive | CHO Tl ctr inactive
COc1ccc(CN(Cc2ccccn2)C(=O)CN2C(=O)COc3ccccc32)cc1	none
CCOc1cc(CNCCc2ccc(S(N)(=O)=O)cc2)cc(Cl)c1OCc1ccccc1	KCNQ2 block -9.4 | KCNQ2 block conf -30% | KCNQ1 spec inactive | CHO Tl ctr inactive | KCNQ2 patch conf inactive
O=C(CCS(=O)(=O)c1ccc(Cl)cc1)Nc1nc(-c2ccncc2)cs1	none (no result: KCNQ2 pot)
O=C(CCC1CCCC1)Nc1cc(C(F)(F)F)ccc1N1CCOCC1	none (no result: KCNQ2 pot)
Cc1cccc2c1Sc1ccc(Cl)cc1CC2N1CCNCC1 (centres undefined)	KCNQ2 block -8.4 | KCNQ2 block conf -42% | KCNQ1 spec -34% | CHO Tl ctr -28% | KCNQ2 patch conf active
O=C(NCC(c1cccs1)N1CCOCC1)c1ccc(Cl)s1 (centres undefined)	KCNQ2 block -9.71 | KCNQ2 block conf inactive | KCNQ1 spec inactive | CHO Tl ctr inactive
Cc1cc(C(c2ccc(C)o2)c2ccc(C)o2)c(O)c([N+](=O)[O-])c1	KCNQ2 block -8.9 | KCNQ2 block conf inactive | KCNQ1 spec inactive | CHO Tl ctr inactive
COc1cc(C(=O)NC(C)c2cccc3ccccc23)cc(OC)c1OC (centres undefined)	none (no result: KCNQ2 pot)
O=C(Nc1ccccc1N1CCOCC1)c1cc2ccccc2o1	none (no result: KCNQ2 pot)
Cc1sc(NC(=O)CCl)c(C(=O)c2ccccc2)c1C	none
O=C(Nc1cccc([N+](=O)[O-])c1)N1CCCCCC1	none (no result: KCNQ2 pot)
COc1ccccc1N1CCN(C(=O)C(Cc2ccccc2)NC(=O)C2CCCCC2)CC1 (centres undefined)	KCNQ2 block -7.41 | KCNQ2 block conf -33.0% | KCNQ1 spec inactive | CHO Tl ctr inactive | KCNQ2 patch conf active
CCN(CC)S(=O)(=O)c1ccc(C)c(NS(=O)(=O)c2cc(/C=C/C(=O)O)cc(OC)c2OC)c1	none (no result: KCNQ2 pot)
CC(C)c1ccc2c(c1)C(N1CCNCC1)Cc1ccc(F)cc1S2 (centres undefined)	KCNQ2 block -9.69 | KCNQ2 block conf -38.5% | KCNQ1 spec -36.5% | CHO Tl ctr -31.0% | KCNQ2 patch conf inactive
CCOC(=O)c1c(N)sc(C(=O)OC)c1C	none
CCc1cc(/C(Cc2csc(C)n2)=N/O)c(O)cc1O	KCNQ2 block -7.65 | KCNQ2 block conf -37.5% | KCNQ1 spec -34.5% | CHO Tl ctr -28.5% | KCNQ2 patch conf active
Cc1ccc(N(CCC#N)C(=O)COC(=O)c2ccccn2)cc1	none
